Measured values: the supplement of paper PMC7595190
A number with no mark means an inactive call.

Test system: MV4-11
Assay: CellTox Green cytotoxicity fluorescence relative to DMSO vehicle (fold of vehicle RFU); higher = more cell death (loss of membrane integrity), active = 2 or more
Experimental: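 Paediatric AML cell lines (MV4-11, CMK, Kasumi-1; 4x10^4 cells/well, 96-well) treated with single compounds from the Selleckchem apoptosis library at 0.01, 0.1 and 1 µM. Cytotoxicity was read with CellTox Green (RFU, Ex 485/Em 520) at 24, 48 and 72 h and normalised to the 0.1% DMSO vehicle. Normalised RFU >= 2 was taken as a successful, cell-killing treatment.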

CC[C@H](C)[C@@H]([C@@H](CC(=O)N1CCC[C@H]1[C@H](OC)[C@@H](C)C(=O)N[C@H](C)[C@@H](O)c1ccccc1)OC)N(C)C(=O)[C@@H](NC(=O)[C@@H](NC)C(C)C)C(C)C [Monomethyl auristatin E]
CellTox Green cytotoxicity fluorescence (0.01 µM, 24 h): 1.19
CellTox Green cytotoxicity fluorescence (0.01 µM, 48 h): 2.42 (active)
CellTox Green cytotoxicity fluorescence (0.01 µM, 72 h): 2.81 (active)
CellTox Green cytotoxicity fluorescence (0.1 µM, 24 h): 1.3
CellTox Green cytotoxicity fluorescence (0.1 µM, 48 h): 2.48 (active)
CellTox Green cytotoxicity fluorescence (0.1 µM, 72 h): 2.73 (active)
CellTox Green cytotoxicity fluorescence (1 µM, 24 h): 1.58
CellTox Green cytotoxicity fluorescence (1 µM, 48 h): 2.5 (active)
CellTox Green cytotoxicity fluorescence (1 µM, 72 h): 2.74 (active)

CC1=C(O)C(=O)C=C2C1=CC=C1[C@@]2(C)CC[C@@]2(C)[C@@H]3C[C@](C)(C(=O)O)CC[C@]3(C)CC[C@]12C [Celastrol]
CellTox Green cytotoxicity fluorescence (0.01 µM, 24 h): 0.931
CellTox Green cytotoxicity fluorescence (0.01 µM, 48 h): 0.955
CellTox Green cytotoxicity fluorescence (0.01 µM, 72 h): 0.964
CellTox Green cytotoxicity fluorescence (0.1 µM, 24 h): 0.966
CellTox Green cytotoxicity fluorescence (0.1 µM, 48 h): 0.976
CellTox Green cytotoxicity fluorescence (0.1 µM, 72 h): 1.01
CellTox Green cytotoxicity fluorescence (1 µM, 24 h): 1.29
CellTox Green cytotoxicity fluorescence (1 µM, 48 h): 1.96
CellTox Green cytotoxicity fluorescence (1 µM, 72 h): 2.21 (active)

O=c1[nH]c2ccccc2n1C1CCN(Cc2ccc(-c3[nH]c4cc5ncnc5cc4nc3-c3ccccc3)cc2)CC1
CellTox Green cytotoxicity fluorescence (0.01 µM, 24 h): 1
CellTox Green cytotoxicity fluorescence (0.01 µM, 48 h): 0.995
CellTox Green cytotoxicity fluorescence (0.01 µM, 72 h): 0.956
CellTox Green cytotoxicity fluorescence (0.1 µM, 24 h): 1
CellTox Green cytotoxicity fluorescence (0.1 µM, 48 h): 0.999
CellTox Green cytotoxicity fluorescence (0.1 µM, 72 h): 0.993
CellTox Green cytotoxicity fluorescence (1 µM, 24 h): 1.04
CellTox Green cytotoxicity fluorescence (1 µM, 48 h): 1.1
CellTox Green cytotoxicity fluorescence (1 µM, 72 h): 1.21

Cn1c(COP(=O)(NCCBr)NCCBr)cnc1[N+](=O)[O-]
CellTox Green cytotoxicity fluorescence (0.01 µM, 24 h): 0.981
CellTox Green cytotoxicity fluorescence (0.01 µM, 48 h): 0.971
CellTox Green cytotoxicity fluorescence (0.01 µM, 72 h): 0.974
CellTox Green cytotoxicity fluorescence (0.1 µM, 24 h): 0.97
CellTox Green cytotoxicity fluorescence (0.1 µM, 48 h): 0.983
CellTox Green cytotoxicity fluorescence (0.1 µM, 72 h): 1.04
CellTox Green cytotoxicity fluorescence (1 µM, 24 h): 0.97
CellTox Green cytotoxicity fluorescence (1 µM, 48 h): 1.38
CellTox Green cytotoxicity fluorescence (1 µM, 72 h): 2.79 (active)

COc1cc([C@@H]2c3cc4c(cc3[C@H](O)[C@H]3COC(=O)[C@@H]23)OCO4)cc(OC)c1OC [Picropodophyllin]
CellTox Green cytotoxicity fluorescence (0.01 µM, 24 h): 0.934
CellTox Green cytotoxicity fluorescence (0.01 µM, 48 h): 0.932
CellTox Green cytotoxicity fluorescence (0.01 µM, 72 h): 0.939
CellTox Green cytotoxicity fluorescence (0.1 µM, 24 h): 0.922
CellTox Green cytotoxicity fluorescence (0.1 µM, 48 h): 0.924
CellTox Green cytotoxicity fluorescence (0.1 µM, 72 h): 0.931
CellTox Green cytotoxicity fluorescence (1 µM, 24 h): 1.28
CellTox Green cytotoxicity fluorescence (1 µM, 48 h): 2.6 (active)
CellTox Green cytotoxicity fluorescence (1 µM, 72 h): 3.18 (active)
